High-throughput results: PubChem, National Center for Advancing Translational Sciences (NCATS)
Most compounds without a hit are left out; they make up all but 6% or so of the library.
D3 ag = activates the human D3 dopamine receptor. P35462. D3R DiscoveRx beta-arrestin cells, luminescence, 90 min. max activation, %. 0.58% of 410,000 active; in the data active = max activation above about 30%; also: 0% is about no effect
Target sequence (P35462 whole entry, looked up): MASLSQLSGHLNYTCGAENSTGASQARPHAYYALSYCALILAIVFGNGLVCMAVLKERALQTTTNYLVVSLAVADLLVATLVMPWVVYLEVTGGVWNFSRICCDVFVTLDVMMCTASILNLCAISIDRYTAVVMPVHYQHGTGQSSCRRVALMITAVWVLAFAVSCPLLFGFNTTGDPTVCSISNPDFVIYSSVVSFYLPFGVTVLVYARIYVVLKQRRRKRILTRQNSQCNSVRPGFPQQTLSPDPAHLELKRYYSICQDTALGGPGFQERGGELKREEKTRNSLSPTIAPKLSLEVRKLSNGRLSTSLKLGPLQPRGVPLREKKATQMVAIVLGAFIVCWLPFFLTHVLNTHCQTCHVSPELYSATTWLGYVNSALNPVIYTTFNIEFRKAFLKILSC
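Agonist mode: compounds and dopamine controls were applied to plated cells for 90 min at 37 degrees C after an overnight attachment at 1500 cells/well. Luminescent read-out followed 30 - 60 minutes at room temperature with DiscoveRx detection reagent.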
D1 agonist = agonists of human D1 dopamine receptor | HEK293 T-REx D1 cells, calcium flux, agonist mode | activation, % at 2 µM | 1% of 360,000 active | P21728; in the data active = activation above about 30%; also: 0% is about no effect
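Tetracycline-induced HEK293 TREx D1 cells, force-coupled to calcium signalling, were dye-loaded with a no-wash calcium kit. Compound was pin-added after a 10 s baseline. Fluorescence was read kinetically at 1 cycle/s for 180 s, with calcium rises flagged as agonism.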
D1 PAM = human D1 dopamine receptor positive modulation; P21728; HEK293 TREx D1 cells, calcium flux, dopamine EC20 potentiation; potentiation, % at 10 µM; 0.036% of 360,000 active; in the data active = potentiation above about 30%; also: 0% is about no effect
D1 antagonist = antagonists of human D1 dopamine receptor | activity change, negative = inhibition, % at 10 µM | HEK293 TREx D1 cells, calcium flux, dopamine EC80; active compounds read low | AID 504652 | 3.2% of 360,000 active | P21728; in the data active = activity change below about -30%; also: % is scaled to controls: 0 for no effect and ±100 for the full control effect
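Antagonism measured as reduced calcium response to an EC80 dopamine addition following 180 s compound pre-read; cells were inducible HEK293 Trex D1 plated overnight at 30 C, read kinetically at 1 cycle/sec.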
D3 antag = blocks the human D3 dopamine receptor. P35462. D3R cells, DiscoveRx beta-arrestin luminescence, antagonist mode; active compounds read low. max response, negative = inhibition, %. 2.5% of 360,000 active; in the data active = max response below about -50%; inconclusive = no clear call, values can overlap the other calls; also: % is scaled to controls: 0 for no effect and ±100 for the full control effect
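Cells expressing the human receptor were seeded at 1500 cells/well, incubated overnight at 37 degrees C in 5% CO2, then exposed to library compounds with dopamine controls for 90 minutes at 37 degrees C before luminescent detection.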
Chronic BCR inh = chronic active BCR signaling inhibition. ABC-DLBCL IkBa-CBG/CBR reporter, luminescence ratio, 4 h. AID 493014. Potency, µM (titrated, usually from 46.1 µM), inactives show at the highest dose activity change, negative = inhibition, most hits filed as inhibitors. 0.05% of 340,000 active; active = well fitted inhibition curve with a large enough effect in the signal ratio, with a control signal flat, not every such curve was filed as active; inconclusive = small, poorly fitted or top-dose-only effect, or effect the other way, or a change in a side signal; the % refers to the signal ratio;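 also: potency is read from the fitted curve at half-maximal effect; plate controls were basal doxycycline-induced cells for no effect and cells given 10 µM MG132 for full effect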
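Cell line TMD8 (human ABC DLBCL), stably expressing tet-inducible CBG68-IkBa fusion and CBR; IMDM/0.5% FBS; cpd up to 46 uM; dox induction, 4 h, 37C/5% CO2; dual luminescence; green/red ratio; MG132 control.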
Numbers without * were called inactive; ? = inconclusive; / = no result shown; ! = a repeat was not active.

SMILES	D3 ag	D1 agonist	D1 PAM	D1 antagonist	D3 antag	Chronic BCR inh
Cc1ccc(S(=O)(=O)N2CCCCC2)cc1NC(=O)C1=NN(c2ccccc2)C(=O)CC1	-7	6	-9	-44*	-25	?
COc1ccccc1N1CCN(CCCCN2C(=O)C3CCCCN3C2=O)CC1 (stereo unspecified)	-35	1	4	-26	-77*	6%
Cc1ccc(-c2onc(C)c2C)cc1S(=O)(=O)N1CCC(C)CC1	-3	9	-4	-1	/	/
O=C(O)c1ccccc1C1c2ccccc2Oc2ccccc21	-20	/	/	/	-72*	/
O=C1Nc2ccccc2C(O)(C(=O)NCc2ccc3c(c2)OCO3)N1c1ccc(Cl)c(Cl)c1 (stereo unspecified)	0	31*	4	3	8	?
C[C@H](CCC(=O)OCc1cn(CC(=O)c2ccc(O)cc2)nn1)C1CC[C@H]2[C@@H]3CC[C@@H]4C[C@H](O)CC[C@]4(C)[C@H]3C[C@H](O)[C@]12C (stereo partly specified)	44*	/	/	/	37	/
CC1(c2ccc3c(c2)OCCO3)NC(=O)N(CC(=O)c2ccc[nH]2)C1=O (stereo unspecified)	-12	7	/	8	10	1%
Cc1cc2[nH]c(=O)c(=O)[nH]c2cc1S(=O)(=O)N1CCN(c2cccc(C(F)(F)F)c2)CC1	3	2	-9	-62*!	-6	6%
O=C(NC(c1ccc(Cl)cc1)c1cnccn1)C1CCN(Cc2ccccc2)CC1 (stereo unspecified)	-15	/	/	/	19	/
Fc1ccc(OCCCCCN2CCCC2)cc1	-25	0	-2	-13	-17	1%
CCn1cc(/C=N/NC(=O)c2ccc(C#N)cc2F)c2ccccc21	-5	0	-2	0	-17	-12%
Cc1ccc(NC(=S)NC(=O)c2ccc(-c3ccc(Cl)cc3)o2)c(O)c1	-16	1	-17	5	-101*	-4%
CCCCOC(=O)c1ccc(Nc2nc3ccc(C)cc3n3cnnc23)cc1	3	0	-3	-3	/	/
Cc1cccnc1C(c1ccc(F)cc1)N(C)C(=O)C1CCN(CCCOc2ccc(F)cc2)CC1 (stereo unspecified)	-21	/	/	/	-94*	/
CCC(CC)C(=O)N(C)c1c(C)nc2c(OCc3ccc(Cl)cc3)cccn12	0	/	/	/	-29	/
Cc1ccc(S(=O)(=O)N2CCCCC2)cc1NC(=O)C1CCC1	-4	7	/	-34*	15	?
CC(=O)Nc1ccc(N2CCCC(C)C2)c([N+](=O)[O-])c1 (stereo unspecified)	-12	-2	-2	10	-55*	1%
CCCCOc1ccc(Br)cc1CSC(=N)N	-16	62*	-5	-4	-20	?
CCc1cccc(NC(=O)C2CCCN(c3ncnc4onc(-c5ccc(F)cc5)c34)C2)c1 (stereo unspecified)	1	2	3	5	/	/
N#C/C(=C(/O)COc1ccccc1)c1nc2ccccc2s1	-1	21	-2	-42*	6	?
COc1cc(CN2C[C@@H](CO)O[C@@H](n3cnc4c(NCc5ccncc5)ncnc43)C2)cc(OC)c1OC	-4	/	/	/	0	/
CN(C)c1ccc(CN2CCC(C(=O)NC(c3ccc(F)cc3)c3ccc4ccccc4n3)CC2)cc1 (stereo unspecified)	-23	/	/	/	-82*	/
Cc1cccc(NC(=O)CN2CCC(C(=O)c3ccc4c(c3)OCCO4)CC2)c1	-11	13	-3	-1	0	?
CC(C)(C#CC(O)(c1ccccc1)c1ccccc1)N1CCCCC1	2	3	-2	3	-18	?
O=C(Cn1cc(S(=O)(=O)c2ccc(F)cc2)c(=O)c2cc3c(cc21)OCO3)Nc1ccccc1	2	2	0	-34*	/	/
SMILES	D3 ag	D1 agonist	D1 PAM	D1 antagonist	D3 antag	Chronic BCR inh
COc1ccc(/C=C/CN2CCCC(CCC(=O)NCc3ccc(F)c(F)c3)C2)cc1 (stereo unspecified)	-32	21	-1	-21	-55*	6%
CC(C)NC(=O)C1(C)CN(S(C)(=O)=O)CC(=O)N1CCOc1ccccc1 (stereo unspecified)	0	/	/	/	5	/
COc1ccc(NC2CCCN(C(=O)CCN3CCCC3=O)C2)cc1 (stereo unspecified)	4	1	-1	4	-11	0%
CCc1ccc(CN2CCN(c3ncccn3)CC2)cc1	61*	1	-12	-24	?	3%
CN(C)c1ccc(N=Nc2nc3ccccc3n2C)cc1	-20	3	-5	-1	-74*	?
CN(Cc1nc2ccccc2c(=O)[nH]1)C(=O)c1ccccc1OCc1ccc(Cl)cc1	-3	1	-1	-32*	-7	-2%
CCCCN1C(=O)C(CC(=O)NCCN2CCOCC2)CC(C(=O)N(C(C)C)C(C)C)=C1C (stereo unspecified)	-7	/	/	/	-24	/
NC(=NCc1ccco1)NC(=O)c1ccccc1	-10	5	-9	-13	-1	-9%
CC1CCN(CC(=O)N2c3ccccc3CCc3ccccc32)CC1	-6	0	-2	-1	-64*	-6%
COc1ccc(C(c2nnnn2Cc2ccc(F)cc2)N2CCN(c3ccccc3)CC2)cc1 (stereo unspecified)	-2	0	-1	21	-24	2%
CC(C)(C)c1nc(CN2CCCCC2)cc(CN2CCCCC2)c1O	2	10	-1	1	-72*	2%
Cc1ccc(S(=O)(=O)NC(=O)Nc2cc(C(C)(C)C)on2)cc1	1	2	2	-37*	1	3%
Cc1ccc(C)c(N2CCN(C(=O)C3CCN(C(=O)c4cc5sccc5n4C)CC3)CC2)c1	16	6	1	-65*	/	/
O=C(C(Cc1ccccc1)n1cccc1)N1CCN(c2cccc(Cl)c2)CC1 (stereo unspecified)	1	6	/	14	24	9%
CCOC1=C2[C@@H](CN(S(=O)(=O)c3ccccc3C)[C@H]2c2ccc(Cl)cc2)[C@H]2C(=O)NC(=O)[C@H]2C1	-1	/	/	/	-72*	/
Cc1ccc(C2=NN(C(=O)CCCC(=O)O)C(c3ccco3)C2)cc1 (stereo unspecified)	3	74*	-3	-13	8	-1%
Cc1ccc(-n2nc3c(=O)n(C(C)C(=O)NCc4ccco4)nc(C)c3c2C)cc1 (stereo unspecified)	-3	0	-4	-35*!	-2	2%
CC1(C(=O)NS(=O)(=O)c2ccc(C#N)cc2)CCN1C(=O)c1ccccc1CCc1ccccc1 (stereo unspecified)	-2	/	/	/	-28	/
CCCN1C2CCCC1CC(NC(=O)c1ccc(Br)cc1)C2 (stereo unspecified)	-4	5	-6	-48*	16	-1%
CC(C)(C)c1nn(-c2ccccc2)c2[nH]c(=O)c(C=O)cc12	-34	4	8	8	-101*	?
